# Records with an inconclusive call do not appear. Where a call stands in place of a potency, no number is given. A number with no mark means an inactive call. Active and inactive are the calls of the source. Calls follow the shape of the dose curve; as a rule, active = well fitted inhibition curve with a large enough effect; inconclusive = small, poorly fitted or top-dose-only effect; inactive = flat fitted curve, though single readings scatter.
# Tests used:
# JCK = assay: qHTS profiling for inhibitors of Plasmodium falciparum proliferation (AID 504749); also: potency is read from the fitted curve at half-maximal effect; conditions: P. falciparum in erythrocytes, SYBR Green DNA, 72 h; series mostly up to 28.7 µM
# Outline: (§1)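 Readout was DNA-dye fluorescence from lysed cultures, ex 485/em 535 nm. Parasitized red cells had grown 72 h with compound; data scaled between 0.29 uM artemisinin and DMSO wells and corrected using vehicle-only plates.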
# N140 = assay: as above; conditions: P. falciparum in erythrocytes, SYBR Green DNA, 72 h; series mostly up to 28.7 µM
# Outline: as §1
# P93_24 = assay: as above; conditions: P. falciparum in erythrocytes, SYBR Green DNA, 72 h; series mostly up to 28.7 µM
# Outline: as §1
# P94_40 = assay: as above; conditions: P. falciparum in erythrocytes, SYBR Green DNA, 72 h; series mostly up to 28.7 µM
# Outline: as §1
# PAD = assay: as above; conditions: P. falciparum in erythrocytes, SYBR Green DNA, 72 h; series mostly up to 28.7 µM
# Outline: as §1
# PC15 = assay: as above; conditions: P. falciparum in erythrocytes, SYBR Green DNA, 72 h; series mostly up to 28.7 µM
# Outline: as §1
# PC49 = assay: as above; conditions: P. falciparum in erythrocytes, SYBR Green DNA, 72 h; series mostly up to 28.7 µM
# Outline: as §1
# TAB109 = assay: as above; conditions: P. falciparum in erythrocytes, SYBR Green DNA, 72 h; series mostly up to 28.7 µM
# Outline: as §1
# TAB113 = assay: as above; conditions: P. falciparum in erythrocytes, SYBR Green DNA, 72 h; series mostly up to 28.7 µM
# Outline: as §1
# HaCat [1] = assay: Cytotoxic Profiling of Annotated Libraries Using Quantitative High-Throughput Screening (AID 1296008); conditions: Five cell lines viability, CellTiter-Glo ATP luminescence, 48-72 h; max response: hits give low values; also: potency is read from the fitted curve at half-maximal effect
# Outline: (§2)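 Cells exposed to compounds for 48 or 72 hr at 37 degrees Celsius. Viability read as ATP-coupled luminescence with CellTiter-Glo after 10 min at room temperature.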
# KB-3-1 = assay: as above; conditions: Five cell lines viability, CellTiter-Glo ATP luminescence, 48-72 h; max response: hits give low values
# Outline: as §2
# HACAT [2] = assay: qHTS assay to identify novel small-molecules to repurpose for Merkel cell carcinoma treatment (AID 1296009); conditions: MCC and control cell lines, CellTiter-Glo viability, 72 h; at 44.8 µM (top of the series) unless noted
# Outline: (§3)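 Cells were incubated with compound for 72 hr at 37 degree celsius before CellTiter-Glo addition. Luminescence was normalized with no-cell wells as full cytotoxicity and DMSO as baseline.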
# PC26 = assay: qHTS profiling for inhibitors of Plasmodium falciparum proliferation (AID 504749); also: potency is read from the fitted curve at half-maximal effect; conditions: P. falciparum in erythrocytes, SYBR Green DNA, 72 h; series mostly up to 28.7 µM
# Outline: as §1
# W2 = assay: as above; conditions: P. falciparum in erythrocytes, SYBR Green DNA, 72 h; series mostly up to 28.7 µM
# Outline: as §1
# NIH3T3 = assay: Cytotoxic Profiling of Annotated Libraries Using Quantitative High-Throughput Screening (AID 1296008); conditions: Five cell lines viability, CellTiter-Glo ATP luminescence, 48-72 h; max response: hits give low values; also: potency is read from the fitted curve at half-maximal effect
# Outline: as §2
# SC27B = assay: qHTS profiling for inhibitors of Plasmodium falciparum proliferation (AID 504749); also: potency is read from the fitted curve at half-maximal effect; conditions: P. falciparum in erythrocytes, SYBR Green DNA, 72 h; series mostly up to 28.7 µM
# Outline: as §1
# TAB165 = assay: as above; conditions: P. falciparum in erythrocytes, SYBR Green DNA, 72 h; series mostly up to 28.7 µM
# Outline: as §1
# HEK293 = assay: Cytotoxic Profiling of Annotated Libraries Using Quantitative High-Throughput Screening (AID 1296008); conditions: Five cell lines viability, CellTiter-Glo ATP luminescence, 48-72 h; max response: hits give low values; also: potency is read from the fitted curve at half-maximal effect
# Outline: as §2
# HEK293T = assay: qHTS assay to identify novel small-molecules to repurpose for Merkel cell carcinoma treatment (AID 1296009); conditions: MCC and control cell lines, CellTiter-Glo viability, 72 h; at 44.8 µM (top of the series) unless noted
# Outline: as §3
# Also: nearly all actives have a fitted effect of over 60% in size.
compound,measurement,setting,value
CCOC(=O)C1=C(C)NC(C)=C(C(=O)OC)C1c1cccc(Cl)c1Cl (configuration not stated),Potency,JCK,inactive
same,Potency,N140,inactive
same,Potency,P93_24,inactive
same,Potency,P94_40,inactive
same,Potency,PAD,inactive
same,Potency,PC15,inactive
same,Potency,PC49,inactive
same,Potency,TAB109,inactive
same,Potency,TAB113,inactive
same,outcome,HaCat [1],inactive
same,max response,KB-3-1,-8.74%
same,outcome,HACAT [2],inactive
CCc1cccc(N(C)C(N)=Nc2cccc3ccccc23)c1,Potency,PAD,4.47 µM (active)
same,Potency,PC15,5.01 µM (active)
same,Potency,PC26,4.26 µM (active)
same,Potency,W2,0.757 µM (active)
same,max response,HaCat [1],-4.04%
same,max response,KB-3-1,-7.55%
same,max response,NIH3T3,-9.35%
COCC(=O)O[C@]1(CCN(C)CCCc2nc3ccccc3[nH]2)CCc2cc(F)ccc2[C@@H]1C(C)C,Potency,JCK,7.94 µM (active)
same,Potency,N140,0.562 µM (active)
same,Potency,P93_24,1.58 µM (active)
same,Potency,P94_40,2.82 µM (active)
same,Potency,PAD,3.55 µM (active)
same,Potency,PC15,4.47 µM (active)
same,Potency,PC26,3.38 µM (active)
same,Potency,PC49,1.12 µM (active)
same,Potency,SC27B,1.78 µM (active)
same,Potency,TAB109,2.24 µM (active)
same,Potency,TAB113,2 µM (active)
same,Potency,TAB165,2 µM (active)
same,Potency,W2,0.12 µM (active)
C[C@]12CCC(=O)C=C1CC[C@@H]1[C@@H]2C(=O)C[C@@]2(C)[C@H]1CC[C@]2(O)C(=O)CO,outcome,HEK293,inactive
same,max response,NIH3T3,1.17%
same,outcome,HEK293T,inactive
CN(C)C(=O)Oc1ccc[n+](C)c1,Potency,JCK,inactive
same,Potency,N140,inactive
same,Potency,P93_24,inactive
same,Potency,P94_40,inactive
same,Potency,PAD,inactive
same,Potency,PC15,inactive
same,Potency,PC26,inactive
same,Potency,PC49,inactive
same,Potency,SC27B,inactive
same,Potency,TAB109,inactive
same,Potency,TAB113,inactive
same,Potency,TAB165,inactive
same,Potency,W2,inactive
same,outcome,HEK293T,inactive
CN(C)CCCN1c2ccccc2Sc2ccc(C(F)(F)F)cc21,Potency,PC49,8.91 µM (active)
same,Potency,TAB165,12.6 µM (active)
same,Potency,W2,6.75 µM (active)
C[N+](C)(C)CCCCCCCCCC[N+](C)(C)C,Potency,JCK,11.2 µM (active)
same,Potency,N140,2.82 µM (active)
same,Potency,P93_24,2.51 µM (active)
same,Potency,P94_40,2.51 µM (active)
same,Potency,PAD,2.24 µM (active)
same,Potency,PC15,8.91 µM (active)
same,Potency,PC26,6.01 µM (active)
same,Potency,PC49,3.98 µM (active)
same,Potency,SC27B,3.98 µM (active)
same,Potency,TAB109,3.55 µM (active)
same,Potency,TAB113,2.82 µM (active)
same,Potency,TAB165,3.16 µM (active)
same,Potency,W2,4.78 µM (active)
CN(C)CCN(Cc1cccs1)c1ccccn1,Potency,N140,11.2 µM (active)
same,Potency,P93_24,7.94 µM (active)
same,Potency,P94_40,10 µM (active)
same,Potency,PC49,10 µM (active)
same,Potency,TAB109,4.47 µM (active)
same,Potency,W2,1.9 µM (active)
same,outcome,HACAT [2],inactive
COc1cc2c(cc1OC)-c1cc(=Nc3c(C)cc(C)cc3C)n(C)c(=O)n1CC2,Potency,JCK,5.62 µM (active)
same,Potency,N140,3.16 µM (active)
same,Potency,P93_24,3.55 µM (active)
same,Potency,P94_40,3.98 µM (active)
same,Potency,PAD,3.16 µM (active)
same,Potency,PC15,10 µM (active)
same,Potency,PC26,6.01 µM (active)
same,Potency,PC49,3.55 µM (active)
same,Potency,SC27B,2.82 µM (active)
same,Potency,TAB109,4.47 µM (active)
same,Potency,TAB113,3.16 µM (active)
same,Potency,TAB165,2.51 µM (active)
same,Potency,W2,1.9 µM (active)
same,outcome,HaCat [1],inactive
same,outcome,HACAT [2],inactive
COCCc1ccc(OCC(O)CNC(C)C)cc1 (configuration not stated),outcome,HACAT [2],inactive
same,outcome,HEK293T,inactive
NS(=O)(=O)c1cc2c(cc1Cl)NC(C1CC3C=CC1C3)NS2(=O)=O (configuration not stated),Potency,JCK,inactive
same,Potency,N140,inactive
same,Potency,P93_24,inactive
same,Potency,P94_40,inactive
same,Potency,PAD,inactive
same,Potency,PC15,inactive
same,Potency,PC26,inactive
same,Potency,PC49,inactive
same,Potency,SC27B,inactive
same,Potency,TAB109,inactive
same,Potency,TAB113,inactive
same,Potency,TAB165,inactive
same,outcome,HEK293,inactive
same,max response,KB-3-1,-20.4%
same,outcome,HEK293T,inactive
CC[N+](C)(C)c1cccc(O)c1,Potency,JCK,inactive
same,Potency,N140,inactive
same,Potency,P93_24,inactive
same,Potency,P94_40,inactive
same,Potency,PAD,inactive
same,Potency,PC15,inactive
same,Potency,PC26,inactive
same,Potency,PC49,inactive
same,Potency,SC27B,inactive
same,Potency,TAB109,inactive
same,Potency,TAB113,inactive
same,Potency,TAB165,inactive
same,Potency,W2,inactive
CCNC(=O)N1CCN(CCCC(c2ccc(F)cc2)c2ccc(F)cc2)CC1,Potency,JCK,10 µM (active)
same,Potency,N140,2.82 µM (active)
same,Potency,P93_24,2 µM (active)
same,Potency,P94_40,2.82 µM (active)
same,Potency,PAD,3.55 µM (active)
same,Potency,PC15,3.55 µM (active)
same,Potency,PC26,4.78 µM (active)
same,Potency,PC49,0.891 µM (active)
same,Potency,SC27B,2 µM (active)
same,Potency,TAB109,2.24 µM (active)
same,Potency,TAB113,2.24 µM (active)
same,Potency,TAB165,2 µM (active)
same,Potency,W2,0.953 µM (active)
same,outcome,HaCat [1],inactive
same,max response,KB-3-1,-7.16%
same,max response,NIH3T3,-3.38%
same,outcome,HACAT [2],inactive
COCCOC(=O)C1=C(C)NC(C)=C(C(=O)OC(C)C)C1c1cccc([N+](=O)[O-])c1 (configuration not stated),Potency,N140,12.6 µM (active)
same,Potency,PC26,12 µM (active)
same,Potency,PC49,inactive
same,Potency,TAB165,10 µM (active)
same,outcome,HaCat [1],inactive
same,max response,KB-3-1,2.4%
same,max response,NIH3T3,-6.33%
same,outcome,HACAT [2],inactive
Cc1nc2ccccn2c(=O)c1CCN1CCC(C(=O)c2ccc(F)cc2)CC1,Potency,JCK,inactive
same,Potency,N140,inactive
same,Potency,PC26,inactive
same,Potency,SC27B,inactive
same,Potency,TAB113,inactive
same,Potency,W2,6.01 µM (active)
same,max response,HaCat [1],-15.4%
same,max response,KB-3-1,-5.16%
same,max response,NIH3T3,-5.4%
CCCCNC(=O)NS(=O)(=O)c1ccc(C)cc1,Potency,JCK,inactive
same,Potency,N140,inactive
same,Potency,P93_24,inactive
same,Potency,P94_40,inactive
same,Potency,PAD,inactive
same,Potency,PC15,inactive
same,Potency,PC26,inactive
same,Potency,PC49,inactive
same,Potency,SC27B,inactive
same,Potency,TAB109,inactive
same,Potency,TAB113,inactive
same,Potency,TAB165,inactive
same,Potency,W2,inactive
same,outcome,HEK293T,inactive
CC(C)NCC(O)c1cc(O)cc(O)c1 (configuration not stated),outcome,HACAT [2],inactive
CC(C)COCC(CN(Cc1ccccc1)c1ccccc1)N1CCCC1 (configuration not stated),Potency,JCK,inactive
same,Potency,P93_24,inactive
same,Potency,PAD,inactive
same,Potency,PC49,inactive
same,Potency,SC27B,inactive
same,Potency,TAB109,inactive
same,Potency,TAB113,inactive
same,Potency,HEK293,18.8 µM (active)
same,max response,KB-3-1,-4.17%
same,Potency,NIH3T3,26.6 µM (active)
NC1=NCC2c3ccccc3Cc3ccccc3N12 (configuration not stated),Potency,JCK,inactive
same,Potency,N140,inactive
same,Potency,P93_24,inactive
same,Potency,P94_40,inactive
same,Potency,PAD,inactive
same,Potency,PC15,inactive
same,Potency,PC26,inactive
same,Potency,PC49,inactive
same,Potency,SC27B,inactive
same,Potency,TAB109,inactive
same,Potency,TAB113,inactive
same,Potency,TAB165,inactive
same,Potency,W2,inactive
same,max response,HaCat [1],-7.94%
same,max response,KB-3-1,-4.43%
same,max response,NIH3T3,-2.29%
CCn1nc(C(=O)O)c(=O)c2cc3c(cc21)OCO3,outcome,HEK293T,inactive
CNCCCN1c2ccccc2CCc2ccccc21,outcome,HaCat [1],inactive
same,max response,KB-3-1,-3.48%
same,outcome,HACAT [2],inactive
CN1CCN(CC(=O)N2c3ccccc3C(=O)Nc3cccnc32)CC1,Potency,JCK,inactive
same,Potency,N140,inactive
same,Potency,P93_24,inactive
same,Potency,P94_40,inactive
same,Potency,PAD,inactive
same,Potency,PC15,inactive
same,Potency,PC26,inactive
same,Potency,PC49,inactive
same,Potency,SC27B,inactive
same,Potency,TAB109,inactive
same,Potency,TAB113,inactive
same,Potency,TAB165,inactive
same,Potency,W2,inactive
same,outcome,HACAT [2],inactive [at 4.96 µM]
C#CCN(C)CCCOc1ccc(Cl)cc1Cl,Potency,JCK,inactive
same,Potency,N140,inactive
same,Potency,P93_24,inactive
same,Potency,P94_40,inactive
same,Potency,PAD,inactive
same,Potency,PC15,inactive
same,Potency,PC26,inactive
same,Potency,PC49,inactive
same,Potency,SC27B,inactive
same,Potency,TAB109,inactive
same,Potency,TAB113,inactive
same,Potency,TAB165,inactive

# Source: PubChem BioAssay (NCATS)
